Bioassay records as filed in PubChem.
HT1080-NT tox: kills 2HG-producing HT-1080-NT fibrosarcoma cells. HT-1080-NT fibrosarcoma viability, CellTiter-Glo ATP luminescence, 48 h. Potency, µM (titrated, usually from 46.1 µM), for inactives: top-dose activity, negative = less viability, usual class: cytotoxic. 360,000 compounds, 1.6% hits;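 also: NT is the 2HG producing partner of a matched IDH1 knockdown line; potency is read from the fitted curve at half-maximal effect; 0% = DMSO-treated cells and -100% = media-only wells without cells; nearly all actives have a fitted effect of over 55% in size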
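Read-out is CellTiter-Glo luminescence after 10 minutes at room temperature, following 48 hours' compound treatment of HT-1080-NT cells (750 cells/well, RPMI, 5% FBS, 37 degrees C).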
ALOX12 inh: ALOX12 (human) lipoxygenase inhibition. purified 12hLO, xylenol orange hydroperoxide absorbance. Potency, µM (series often up to 108 µM), for inactives: at the highest dose activity change, negative = inhibition, most hits filed as inhibitors. 580,000 compounds, 1.1% hits. AID 1671190; also: potency is read from the fitted curve at half-maximal effect
Target sequence (P18054 whole entry, looked up): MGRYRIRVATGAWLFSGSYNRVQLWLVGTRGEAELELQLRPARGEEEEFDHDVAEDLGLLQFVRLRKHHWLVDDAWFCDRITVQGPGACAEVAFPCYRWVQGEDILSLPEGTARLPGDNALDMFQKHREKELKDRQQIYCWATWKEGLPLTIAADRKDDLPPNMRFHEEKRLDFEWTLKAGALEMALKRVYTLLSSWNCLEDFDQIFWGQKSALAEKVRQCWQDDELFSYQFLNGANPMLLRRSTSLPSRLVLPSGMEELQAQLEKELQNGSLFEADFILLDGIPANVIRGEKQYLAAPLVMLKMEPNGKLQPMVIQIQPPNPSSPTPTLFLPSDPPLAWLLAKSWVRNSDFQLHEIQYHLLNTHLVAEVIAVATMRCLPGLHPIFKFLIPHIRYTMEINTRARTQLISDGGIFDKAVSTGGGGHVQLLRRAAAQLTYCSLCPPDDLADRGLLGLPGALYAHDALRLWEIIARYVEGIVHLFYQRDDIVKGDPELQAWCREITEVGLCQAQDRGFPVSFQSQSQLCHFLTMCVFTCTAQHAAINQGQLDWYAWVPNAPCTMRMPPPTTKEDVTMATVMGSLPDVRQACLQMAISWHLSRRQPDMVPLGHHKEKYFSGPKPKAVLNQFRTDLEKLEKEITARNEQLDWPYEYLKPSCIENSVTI
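Purified human 12hLO at 150 nM in 25 mM Hepes, 0.01% Triton X-100, pH 7.0, preincubated 15 min at room temperature with compound. Reaction started with 40 uM arachidonic acid, 30 min at room temperature. Hydroperoxide measured by Fe-xylenol orange, 573/405 nm absorbance ratio.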
HT1080 IDH1KD tx: HT-1080 IDH1 knockdown cell toxicity (counter line); HT-1080 IDH1 knockdown viability, ATP luminescence, 48 h; Potency, µM (highest dose often 46.1 µM), inactives show at the highest dose activity, negative = toxicity, usual class: cytotoxic; 360,000 compounds, 2% hits;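 also: potency is read from the fitted curve at half-maximal effect; 0% = DMSO wells and -100% = cell-free medium wells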
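CellTiter-Glo luminescence after 48 h compound exposure at 37 degrees C of IDH1-knockdown HT-1080 cells in 5% FBS RPMI. %Activity scaled between DMSO wells and cell-free media wells, with curves fitted and assigned curve classes.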
IL1B secr inh: blocks inflammasome-driven IL-1 beta release | 360,000 compounds, 4.7% hits | activity change, % at 57.5 µM | THP-1 LPS/ATP IL-1B secretion, AlphaLISA, 16 h; hits give low values; in the data active = activity change below about -50%; inconclusive = mostly about -30% to -49%
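Secreted IL-1B measured by AlphaLISA bead assay after 16 h compound exposure of THP-1 cells; compounds (final up to 57.5 uM) added 1 h before LPS (250 ng/mL) and ATP (1.25 mM) stimulation; lower signal means less secretion.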
DT40 TDP1 CPT: growth inhibition of DT40 Tdp1-/-;hTDP1 cells with camptothecin (screen for TDP1 inhibitors). Potency, µM (series often up to 46.2 µM), for inactives: at the highest dose activity change, negative = growth inhibition, most hits filed as inhibitors. 420,000 compounds, 12% hits. chicken DT40 Tdp1-/-;hTDP1 cells + 20 nM CPT, ATP luminescence, 48 h; also: potency is read from the fitted curve at half-maximal effect; nearly all actives have a fitted effect of over 55% in size
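Chicken DT40 Tdp1-/- cells complemented with human TDP1, 400 cells/well, exposed to compounds plus 20 nM camptothecin for at least 48 h at 37 C; viability read as ATP content by CellTiter-Glo luminescence.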
DT40 TDP1 no CPT: qHTS for Inhibitors of human tyrosyl-DNA phosphodiesterase 1 (TDP1): qHTS in cells in absence of CPT; Potency, µM (highest dose often 46.2 µM), for the others: at the highest dose activity change, negative = growth inhibition, usual class: inhibitors; 420,000 compounds, 15% hits; AID 686978, 2013; DT40 Tdp1-/- hTDP1 cells, no CPT, ATP luminescence, 48 h; also: potency is read from the fitted curve at half-maximal effect; nearly all actives have a fitted effect of over 55% in size
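No-CPT arm: Tdp1-/-;hTDP1 DT40 cells (400/well) plus compounds, incubated ≥48 hr at 37 °C. Readout CellTiter-Glo luminescence.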
Starred values were filed as active, the others as inactive; ? = inconclusive; / = no result given; [ ] = remark or other dose. This is one part of a sample in which hits are shown more often than they occur. Unless noted, calls follow the shape of the dose curve; as a rule, active = well fitted curve in the direction sought with a large enough effect; inconclusive = small, poorly fitted or top-dose-only effect, or another doubt; inactive = no such curve, though single readings can be large; an effect the other way counts as inactive or inconclusive. Unless noted, % is scaled to controls: 0 for no effect and ±100 for the full control effect.

SMILES	HT1080-NT tox	ALOX12 inh	HT1080 IDH1KD tx	IL1B secr inh	DT40 TDP1 CPT	DT40 TDP1 no CPT
CC(NC(=O)C1CCCC1)C1CCCO1 (stereo unspecified)	/	9%	/	/	/	/
Nc1[nH]c(C(=O)c2ccccc2)c(-c2ccccc2Br)c1C(=O)NCCc1c[nH]c2ccccc12	?	-7%	?	?	16µM*	21µM*
N#Cc1c(-c2ccc(Cl)cc2)cc(-c2ccc(Br)cc2)c(C#N)c1N	/	-13%	/	/	/	/
Cc1csc(NC(=O)CSc2nnc(CCNC(=O)c3cccs3)n2C)n1	15%	-20%	3%	79	-6%	-5%
CC1CC(C)CN(C(=O)c2ccc3c(c2NCCO)C(=O)c2ccccc2C3=O)C1 (stereo unspecified)	?	0%	?	-23	29µM*	23µM*
CCOC(=O)Nc1ccc(S(=O)(=O)N2CCC(c3nc4ccccc4[nH]3)CC2)cc1	-9%	-4%	-5%	?	?	?
CCCc1c(-c2ccc(F)cc2)ncn1Cc1ccccc1OC	?	-75%	?	-5	1.6µM*	2.1µM*
O=C(NCc1ccco1)c1cc(S(=O)(=O)N2CCCC2)ccc1Cl	-1%	452%	-3%	9	-25%	27%
CCOc1ccc2cc(C3CC(c4ccco4)=NN3S(C)(=O)=O)c(Cl)nc2c1 (stereo unspecified)	-1%	?	-8%	-60*	?	?
Cc1noc(NS(=O)(=O)c2ccc(N/C=C\C(=O)c3ccc4c(c3)OCO4)cc2)c1C	-2%	?	10µM*	6	-23%	-23%
CCn1c(C)nc2cc(N)ccc21	-1%	-19%	0%	10	4%	-1%
COc1ccc2[nH]c(=O)c(CN(CC3CCCO3)C(=S)Nc3ccc(C)cc3)cc2c1 (stereo unspecified)	-2%	-21%	-5%	-5	-29%	16µM*
O=C(Nc1ccc2c(c1)CCC2)N1CCC2(CC1)OCCO2	/	-2%	/	/	/	/
Oc1ccccc1C1OCC2(CO1)COC(c1ccccc1O)OC2 (stereo unspecified)	0%	-21%	-9%	30	?	-6%
COc1ccc(NC(=S)NNc2ccc([N+](=O)[O-])cc2S(=O)(=O)Nc2ccc(C)cc2C)cc1	23µM*	22µM*	18µM*	-84*	-22%	?
CC1CCN(C(=S)NC(=O)c2ccccc2)CC1	1%	0%	-2%[9.24 µM]	6	?	?
CCOC(=O)c1cnc2ccc(OCC)cc2c1NCCN1CCOCC1	9%	14%	9%	-25	?	21µM*
Cc1nn2c(nc(N3CCCCC3)c3ccccc32)c1C=O	?	5%	-25%	-74*	-6%	?
COc1ccc(NC(=O)c2cc(-c3cc(C)cc(F)c3)n[nH]2)cc1OC	-16%	-5%	?	?	26µM*	?
Fc1ccc2nc(CO[C@H]3CN(Cc4ccc5ccccc5n4)C[C@H]3F)[nH]c2c1	/	117%[176 µM]	/	/	/	/
COc1ccc(/C=c2\s/c(=C\C(=O)C(C)(C)C)[nH]c2=O)cc1O	2%	?	-13%	?	15µM*	?
C=CCn1c(NCc2ccc(C)cc2)nc2c1c(=O)[nH]c(=O)n2C	/	-4%	/	/	/	/
COc1ccc([N+](=O)[O-])cc1NC(=O)C(C)OC(=O)CN1C(=O)C2CC=CCC2C1=O (stereo unspecified)	-11%	-2%	-9%	-63*	8%	-18%
O=[N+]([O-])c1cccc(/C=N/Nc2cc(N3CCOCC3)ncn2)c1	-3%	20%	13%	-68*	?	?
C(=C\c1ccccc1)/CN1CCN(C(c2ccnc3ccccc23)c2nnnn2-c2ccc3c(c2)OCCO3)CC1 (stereo unspecified)	?	?	?	0	16µM*	21µM*
COc1ccc2sc(-c3ccc(N(C)C)cc3)c(C#CCCO)c2c1	16µM*	-5%	?	-9	?	16µM*
COCCNC(=O)c1ccccc1-c1nc(-c2ccccc2OC)no1	-13%	4%	2%	-1	-26%	-7%
CN(CCc1ccccc1)C(=O)c1ccc(NC(=O)Cc2cccc(NC(=O)C3CCN(C(=O)C4CCCC4)CC3)c2)cc1	-6%	22%	-10%	22	?	9.2µM*
CC(C)COP(=O)(OCC(C)C)C(Nc1ccccc1)c1ccc2c(c1)OCO2 (stereo unspecified)	-9%	4%	-20%	-62*	15µM*	?
